According to PubChem BioAssay AID1159580 (chemical genetic matrix, 2015):
Several values for one entry are separate records, joined by “and”; a condition that tells them apart may be missing. Identical values can stand only once. Out of some 5,500 compounds screened, about 2,000 (36%) were called active. About 18% were inconclusive and are not listed. No stated cut-off is given here; in the data, active means normalized growth mostly below about 0.91 (no sharp cut-off); inconclusive means no clear call, values can overlap the other calls; inactive means mostly above about 0.92. This is one part of the list.

Assay: chemical genetic growth profiling, strain panel (AID 1159580);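 further: tested at 20 µM; growth read once vehicle control cultures reached saturation at 30 °C; 1 = growth at the plate median or of vehicle wells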
Conditions: S. cerevisiae deletion strains, growth OD

Measured: normalized growth

CC[C@@H](C(=O)[C@@H](C)[C@@H](O)[C@H](C)[C@@H]1O[C@@H]([C@@H](CC)C(=O)O)CC[C@@H]1C)[C@H]1OC2(C=C[C@@H](O)[C@]3(CC[C@@](C)([C@H]4CC[C@](O)(CC)[C@H](C)O4)O3)O2)[C@H](C)C[C@@H]1C (some centres undefined)
active: locus YAL021C, strain ccr4, stronger effect = lower value 0.721 | locus YAL026C, strain drs2, stronger effect = lower value 0.14 | locus YAL030W, strain snc1, stronger effect = lower value 0.906 | locus YBL061C, strain skt5, stronger effect = lower value 0.846 | locus YBR009C, strain hhf1, stronger effect = lower value 0.833 | locus YBR021W, strain FUR4, stronger effect = lower value 0.753 | locus YBR023C, strain chs3, stronger effect = lower value 0.839 | locus YBR171W, strain sec66, stronger effect = lower value 0.887 | locus YBR231C, strain swc5, stronger effect = lower value 0.789 | locus YCL011C, strain gbp2, stronger effect = lower value 0.867 | locus YCL016C, strain dcc1, stronger effect = lower value 0.85 | locus YCL069W, strain vba3, stronger effect = lower value 0.892 | locus YCR088W, strain abp1, stronger effect = lower value 0.877 | locus YDL134C, strain PPH21, stronger effect = lower value 0.871 | locus YDL192W, strain arf1, stronger effect = lower value 0.136 | locus YDR069C, strain doa4, stronger effect = lower value 0.872 | locus YDR101C, strain arx1, stronger effect = lower value 0.891 | locus YDR162C, strain NBP2, stronger effect = lower value 0.69 | locus YDR297W, strain sur2, stronger effect = lower value 0.919 | locus YDR318W, strain mcm21, stronger effect = lower value 0.825 | locus YDR388W, stronger effect = lower value 0.668 | locus YDR502C, strain sam2, stronger effect = lower value 0.847 | locus YEL003W, strain gim4, stronger effect = lower value 0.885 | locus YEL037C, strain rad23, stronger effect = lower value 0.901 | locus YFR010W, strain ubp6, stronger effect = lower value 0.84 | locus YGL078C, strain dbp3, stronger effect = lower value 0.917 | locus YGL086W, strain mad1, stronger effect = lower value 0.863 | locus YGL167C, strain pmr1, stronger effect = lower value 0.744 | locus YGL248W, strain PDE1, stronger effect = lower value 0.878 | locus YGL253W, strain hxk2, stronger effect = lower value 0.816 | locus YHR079C, strain IRE1 (second series), stronger effect = lower value 0.837 | locus YHR079C, strain IRE1, stronger effect = lower value 0.164 | locus YHR094C, strain hxt1, stronger effect = lower value 0.877 | locus YHR142W, strain chs7, stronger effect = lower value 0.836 | locus YHR200W, strain rpn10, stronger effect = lower value 0.908 | locus YIL125W, strain kgd1, stronger effect = lower value 0.785 | locus YIR030C, strain dcg1, stronger effect = lower value 0.892 | locus YJL092W, strain hpr5, stronger effect = lower value 0.903 | locus YJL095W, strain BCK1 (second series), stronger effect = lower value 0.875 | locus YJL129C, strain trk1, stronger effect = lower value 0.707 | locus YJL154C, strain vps35, stronger effect = lower value 0.821 | locus YJL164C, strain tpk1, stronger effect = lower value 0.883 | locus YJL168C, strain set2, stronger effect = lower value 0.873
0.934 (inactive) and 0.145 (active): locus YHR030C, strain SLT2, stronger effect = lower value
inactive: locus YAL013W, strain DEP1, stronger effect = lower value 1.02 | locus YBR229C, strain ROT2, stronger effect = lower value 0.932 | locus YBR279W, strain paf1, stronger effect = lower value 0.94 | locus YCL029C, strain bik1, stronger effect = lower value 0.911 | locus YCL061C, strain MRC1, stronger effect = lower value 0.923 | locus YDL005C, strain med2, stronger effect = lower value 0.97 | locus YDL035C, strain GPR1, stronger effect = lower value 0.876 | locus YDL040C, strain nat1, stronger effect = lower value 0.944 | locus YDL074C, strain BRE1, stronger effect = lower value 0.963 | locus YDL101C, strain DUN1, stronger effect = lower value 0.943 | locus YDL185W, strain tfp1, stronger effect = lower value 0.988 | locus YDR001C, strain nth1, stronger effect = lower value 0.929 | locus YDR137W, strain rgp1, stronger effect = lower value 0.974 | locus YDR159W, strain sac3, stronger effect = lower value 0.941 | locus YDR195W, strain ref2 1.01 | locus YDR334W, strain swr1, stronger effect = lower value 0.98 | locus YDR335W, strain msn5, stronger effect = lower value 0.927 | locus YDR392W, strain spt3, stronger effect = lower value 1.09 | locus YEL061C, strain CIN8 (second series), stronger effect = lower value 0.948 | locus YEL061C, strain CIN8, stronger effect = lower value 0.982 | locus YER015W, strain faa2, stronger effect = lower value 0.979 | locus YER016W, strain bim1, stronger effect = lower value 0.95 | locus YER110C, stronger effect = lower value 1.01 | locus YER111C, strain swi4, stronger effect = lower value 0.96 | locus YER155C, strain BEM2 (second series), stronger effect = lower value 1.03 | locus YER155C, strain BEM2, stronger effect = lower value 1.03 | locus YER167W, strain BCK2, stronger effect = lower value 0.914 | locus YGL173C, strain kem1, stronger effect = lower value 0.917 | locus YGL227W, strain vid30, stronger effect = lower value 0.943 | locus YGL240W, strain doc1, stronger effect = lower value 1 | locus YGR078C, strain PAC10, stronger effect = lower value 0.986 | locus YGR135W, strain pre9, stronger effect = lower value 0.932 | locus YGR252W, strain gcn5, stronger effect = lower value 0.923 | locus YHR013C, strain ard1, stronger effect = lower value 1.07 | locus YHR027C, strain rpn1, stronger effect = lower value 0.958 | locus YHR129C, strain ARP1, stronger effect = lower value 0.932 | locus YIL066C, strain RNR3, stronger effect = lower value 0.934 | locus YIL073C, strain SPO22, stronger effect = lower value 0.88 | locus YJL115W, strain asf1, stronger effect = lower value 0.985 | locus YJL134W, strain LCB3, stronger effect = lower value 0.949 | locus YJL166W, strain qcr8, stronger effect = lower value 0.926 | locus YJL187C, strain SWE1 (second series), stronger effect = lower value 0.916 | locus YJL187C, strain SWE1, stronger effect = lower value 0.935 | locus YJR043C, strain POL32, stronger effect = lower value 0.968
0.819 (inactive) and 0.137 (active): locus YJL095W, strain BCK1, stronger effect = lower value
